FEN1 inh-1: qHTS Assay for the Inhibitors of Human Flap endonuclease 1 (FEN1); Potency, µM (titrated, usually from 114 µM), for inactives: at the highest dose activity change, negative = inhibition, hits mostly inhibitors; 390,000 tested, 0.35% active; P39748; Recombinant FEN1 flap cleavage, fluorescence, 15 min; also: % is scaled to controls: 0 for no effect and ±100 for the full control effect; nearly all actives have a fitted effect of over 65% in size
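FEN1 at 10 nM preincubated with compounds 15 min at room temperature, then flap DNA substrate added at 50 nM final. Signal read at 0 and 15 min; concentration-response fitted with four-parameter Hill equation.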
B2AR arrestin: qHTS assay of beta-arrestin-biased ligands of beta2-adrenergic receptor | Beta-2 adrenergic receptor (Homo sapiens), P07550 | beta-arrestin recruitment to beta2AR, cell-based reporter | Potency, µM (titrated, usually from 46.1 µM), inactives show at the top dose activation, hits mostly activators | 330,000 tested, 0.02% active | AID 492947, 2010;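 also: 0% = DMSO controls and full agonism = EC100 isoproterenol or metaproterenol; nearly all actives have a fitted effect of over 65% in size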
Anesthetic bind: qHTS Assay for Identification of Novel General Anesthetics. 350,000 tested, 0.074% active. Ferritin light chain (Equus caballus), P02791. Potency, µM (highest dose often 77.5 µM), for inactives: at the top dose activity change, negative = displacement, usual class: inhibitors. apoferritin/1-aminoanthracene competitive binding, fluorescence. AID 485281, 2010; also: % is scaled to controls: 0 for no effect and ±100 for the full control effect; nearly all actives have a fitted effect of over 20% in size
Target sequence (P02791 2-175 limits assumed): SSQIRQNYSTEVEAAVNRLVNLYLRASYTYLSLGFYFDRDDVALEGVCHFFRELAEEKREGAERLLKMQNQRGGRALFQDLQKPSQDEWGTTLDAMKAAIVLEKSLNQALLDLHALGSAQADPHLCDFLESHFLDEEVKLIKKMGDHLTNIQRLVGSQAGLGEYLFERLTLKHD
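Steps: apoferritin (10 uM) was premixed with half-saturated 1-AMA in PBS, compounds were pin-transferred, plates stood 10 min at room temperature, fluorescence was read at 380/535 nm, and curves were fitted with a Hill equation.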
BCR signal inh: qHTS Assay to Find Inhibitors of Chronic Active B-Cell Receptor Signaling; ABC-DLBCL IkBa-CBG/CBR reporter, luminescence ratio, 4 h; Potency, µM (series often up to 46.1 µM), for the others: at the highest dose activity change, negative = inhibition, hits mostly inhibitors; 340,000 tested, 0.05% active; AID 493014, 2011; active = well fitted inhibition curve with a large enough effect in the signal ratio, with a control signal flat, not every such curve was filed as active; inconclusive = small, poorly fitted or top-dose-only effect, or effect the other way, or a change in a side signal; the % refers to the signal ratio;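 also: plate controls were basal doxycycline-induced cells for no effect and cells given 10 µM MG132 for full effect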
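TMD8 human ABC-DLBCL cells with doxycycline-inducible IκBα–green luciferase fusion and unfused red luciferase, in 0.5% FBS medium; compounds up to 46 uM, 4 h at 37C. Green/red luminescence ratio, filter-overlap corrected, fitted to concentration-response curves.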
Tb PGK inh: qHTS Assay to Find Inhibitors of Phosphoglycerate Kinase. 380,000 tested, 0.043% active. AID 602233, 2012. Phosphoglycerate kinase, glycosomal (Trypanosoma brucei brucei), P07378. PGK/GAPDH coupled, Kinase-Glo luminescence, 60 min. Potency, µM (highest dose often 57.5 µM), without a hit: at the highest dose activity change, negative = inhibition, actives largely listed as inhibitors; also: % is scaled to controls: 0 for no effect and ±100 for the full control effect; nearly all actives have a fitted effect of over 60% in size
Target sequence (P07378 whole entry, looked up): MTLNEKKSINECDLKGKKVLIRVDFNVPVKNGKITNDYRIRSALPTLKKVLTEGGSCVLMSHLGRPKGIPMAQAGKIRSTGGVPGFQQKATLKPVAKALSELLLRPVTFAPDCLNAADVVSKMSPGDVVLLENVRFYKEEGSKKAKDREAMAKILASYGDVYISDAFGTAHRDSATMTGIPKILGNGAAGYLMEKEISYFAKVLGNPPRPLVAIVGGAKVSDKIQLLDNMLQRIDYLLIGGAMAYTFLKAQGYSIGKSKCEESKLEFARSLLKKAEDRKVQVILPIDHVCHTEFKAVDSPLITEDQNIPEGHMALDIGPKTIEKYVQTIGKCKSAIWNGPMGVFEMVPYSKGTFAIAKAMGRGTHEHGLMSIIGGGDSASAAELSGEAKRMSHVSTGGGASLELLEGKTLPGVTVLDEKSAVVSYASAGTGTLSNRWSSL
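Luminescent ATP detection (Kinase-Glo Plus) follows a 60-minute room-temperature incubation, with wells lacking PGK as controls. Buffer: 100 mM TEA (pH 7.6), 5 mM MgCl2, 0.01% Tween-20. Coupling enzyme GAPDH (100 nM final) supplies unstable 1,3-BPG in-well.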
Pin1 inh: qHTS Assay to Find Inhibitors of Pin1. AID 504891, 2011. 390,000 tested, 0.009% active. Peptidyl-prolyl cis-trans isomerase NIMA-interacting 1 (Homo sapiens), Q13526. Pin1 FP peptide displacement, HiFluor488, 10 min. Potency, µM (titrated, usually from 115 µM), inactives show top-dose activity, negative = inhibition, hits mostly inhibitors; active = well fitted inhibition curve with a large enough effect in the polarisation, with a control signal flat, not every such curve was filed as active; inconclusive = small, poorly fitted or top-dose-only effect, or effect the other way, or a change in a side signal; inactive = no such curve, though single readings can be large or run the other way; the % refers to the polarisation; also: % is scaled to controls: 0 for no effect and ±100 for the full control effect
FEN1 inh-2: qHTS Assay for the Inhibitors of FEN1: Confirmatory Assay for Cherry-picked Compounds; 880 tested, 79% active; Potency, µM, most hits filed as inhibitors; FEN1 flap cleavage, TAMRA/BHQ2 fluorogenic DNA substrate; shares compounds with FEN1 inh-1; also: nearly all actives have a fitted effect of over 60% in size
* hit, by the source's call; i = inactive; ? = inconclusive; / = not tested or not shown; [ ] = remark or other dose. Most compounds without a hit are left out; they make up all but 0.45% or so of the library. Unless noted, calls follow the shape of the dose curve; as a rule, active = well fitted curve in the direction sought with a large enough effect; inconclusive = small, poorly fitted or top-dose-only effect, or another doubt; inactive = no such curve, though single readings can be large; an effect the other way counts as inactive or inconclusive. Potency is read from the fitted curve at half-maximal effect.

SMILES	FEN1 inh-1	B2AR arrestin	Anesthetic bind	BCR signal inh	Tb PGK inh	Pin1 inh	FEN1 inh-2
COc1ccccc1NC(=O)COC(=O)c1ccc([N+](=O)[O-])s1	-10%	0%	-17%	0%	-5%	?	7.6*
N#C/C(=C\c1ccc(OCc2ccc(Br)cc2)cc1)C(=O)Nc1cccc(C(=O)O)c1	?	0%	-19%	1%	-26%	/	/
Nn1cnnc1N/N=C\c1ccc(-c2ccccc2[N+](=O)[O-])o1	-10%	0%	0%	-9%	-7%	5%	?
COc1cc(OC)c(/C=C/c2ccccn2)c(OC)c1	14%	/	/	/	/	/	/
CCOC(=O)OCC1OC(c2ccc(C(C)=O)cc2)C=CC1Oc1ccc(-c2ccccc2)cc1 (stereo not given)	/	/	-11%[15.3 µM]	/	/	/	/
CC(=O)c1cccc(NC(=O)c2ccc([N+](=O)[O-])o2)c1	-1%	/	/	/	-3%	-6%	43*
O=C1c2ccccc2-c2onc3ccc(N4CCCC4)c1c23	22µM*	-1%	?	?	-19%	?	38*
O=S(=O)(O)c1cc(O)c(N=Nc2ccc(O)cc2O)c2ccccc12	35µM*	/	/	/	25µM*	/	85*
COc1cc(NS(=O)(=O)c2ccc(NC(=S)NC(=O)c3sc4cc(F)ccc4c3Cl)cc2)nc(OC)n1	?	-1%	-13%	-1%	-5%	?	?
O=C(NN1C(=O)/C(=C/C=C/c2ccco2)SC1=S)c1ccncc1	7.1µM*	-1%	-3%	2%	14µM*	?	/
Cc1cccc(C)c1NC(=O)CN1C(=O)S/C(=C\c2cccn2-c2cccc(C(=O)O)c2)C1=O	50µM*	-1%	-8%	0%	-9%	/	76*
N#Cc1ccc(NC(=O)COc2ccccc2C(=O)Nc2ccccc2)cc1	2%	/	/	/	/	/	/
O=C1NC(=O)/C(=C/c2ccc(-c3cccc([N+](=O)[O-])c3)o2)S1	?	-1%	-9%	19%	?	-3%	?
O=C(N/N=C/c1ccc(OC(=O)c2ccccc2Cl)cc1)c1cc(O)cc(O)c1	56µM*	4%	?	?	?	/	76*
Cc1nc2ccccc2c2nc3ccccc3n12	22µM*	0%	-2%	?	i	-2%	27*
CCCn1c2ccccc2c2nc3ccccc3nc21	?	0%	-6%	?	-7%	-8%	/
COc1cccc2c1C(=N)c1c(O)c3c(c(O)c1C2=O)CC(O)(C(C)=O)CC3OC1CC(N)C(O)C(C)O1 (stereo not given)	11µM*	/	/	/	-22%	?	24*
COc1c(O)c(O)cc2c1oc1c3cc(C)ccc3oc(=O)c21	/	/	-9%	/	/	/	/
O=C(O)c1ccc2c(c1)C(=O)/C(=C\c1ccco1)C2=O	?	0%	-8%	?	?	/	27*
O=C(COC(=O)c1ccc([N+](=O)[O-])s1)c1ccc[nH]1	-22%	-1%	/	?	-5%	0%	3.4*
CCCN(CCC)CCCNC(=O)c1cc2c(-c3ccc(OC)c(OC)c3)nn(C)c2s1	28µM*	0%	-3%	-12%	-4%	1%	27*
CC(NC(=O)CSc1nc2sc3c(c2c(=O)n1-c1ccccc1)CCCC3)c1ccccc1 (stereo not given)	13%	-1%	-7%	?	-3%	2%	/
O=C(COC(=O)c1ccc([N+](=O)[O-])s1)NCc1ccc(F)cc1	-10%	0%	-6%	0%	-8%	-13%	6.7*
O=C1NN(c2ccc(Cl)cc2)C(=O)/C1=C\c1ccc(-c2cccc(C(=O)O)c2)o1	50µM*	0%	2%	14%	-29%	?	67*
CC1CCN(C(=O)COC(=O)c2ccc([N+](=O)[O-])o2)CC1	?	7%	/	8%	0%	-10%	6*
SMILES	FEN1 inh-1	B2AR arrestin	Anesthetic bind	BCR signal inh	Tb PGK inh	Pin1 inh	FEN1 inh-2
Cn1nc(-c2ccc(F)cc2)nc2c(=O)n(C)c(=O)nc1-2	-15%	/	/	/	/	/	/
O=C(NCc1ccccc1C(F)(F)F)c1cccc2c1C(=O)c1ccc(N3CCC(N4CCCCC4)CC3)cc1S2(=O)=O	/	/	/	/	4%	/	76*
Cc1c(P(=S)(c2ccccc2)c2ccccc2)c2ccccc2n1Cc1ccccc1	/	/	/	/	/	0%	/
O=[N+]([O-])c1ccc(N/N=C/c2cccc(O)c2O)c(S(=O)(=O)N2CCOCC2)c1	-17%	0%	?	-3%	6%	15%	/
c1cnc(N2CCN(c3ncc4c(n3)CCNC4)CC2)nc1	8%	/	-1%	/	-2%	-1%	15*
COc1cccc(-c2nc(NCCN3CCOCC3)c3ccccc3n2)c1O	40µM*	0%	-17%	10%	-3%	?	?
COc1cc(NCc2ccc3nc(N)nc(N)c3c2C)cc(OC)c1OC	/	/	-15%	/	/	/	/
NNC(=O)C(C(=O)OCc1ccccc1)c1ccccc1 (stereo not given)	/	/	/	/	/	-1%	/
Cc1cc(C)c2c(N)c3ccccc3nc2n1	45µM*	-1%	613%	?	-13%	9%	38*
COc1ccc(-c2ccc(CCC(=O)O)n2-c2ccccc2C(F)(F)F)cc1	-6%	/	?	/	-3%	-4%	/
COc1ccc2c(c1)N(C)/C(=C/c1cccc[n+]1C)S2	20µM*	1%	-5%	-5%	-2%	-4%	?
Nc1ccc(C(=O)O)cc1[N+](=O)[O-]	-2%	0%	-3%	5%	i	-2%	/
O=C(NN1C(=O)/C(=C/c2ccc(O)cc2)SC1=S)c1cccc(O)c1	-3%	-1%	?	2%	-3%	?	?
O=C(/C=C/c1ccco1)NC(=S)Nc1ccc(C(=O)O)cc1	40µM*	0%	39%	?	?	?	30*
O=C1C=CC(=O)N1c1ccccc1N1C(=O)C=CC1=O	?	/	/	/	-8%	?	?
Cc1cccc(OC2=NS(=O)(=O)c3ccccc32)c1	/	/	/	/	/	2%[163 µM]	/
NCCCCNc1ncnc2ccc(-c3ccc4c(c3)OCO4)cc12	/	/	/	/	/	2%	30*

High-throughput results: PubChem BioAssay, National Center for Advancing Translational Sciences (NCATS)
